PostGolgi ctrl: inhibits growth of the yeast control strain. efflux-deficient yeast background strain, growth absorbance A615, 16 h. inhibition, % at 10 µM. 98,000 tested, 5% active. AID 738
CYP2C9 activ: activators of human CYP2C9; activation factor at 5 µM; 96,000 tested, 1.4% active; P11712; recombinant CYP2C9, luciferin-H conversion, luminescence; stronger effect = higher value; factor 1 = untreated enzyme, 0 = blocked;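 active = activation factor of 2 or more for CYP2C9 at a 5 µM dose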
Target sequence (P11712 whole entry, looked up): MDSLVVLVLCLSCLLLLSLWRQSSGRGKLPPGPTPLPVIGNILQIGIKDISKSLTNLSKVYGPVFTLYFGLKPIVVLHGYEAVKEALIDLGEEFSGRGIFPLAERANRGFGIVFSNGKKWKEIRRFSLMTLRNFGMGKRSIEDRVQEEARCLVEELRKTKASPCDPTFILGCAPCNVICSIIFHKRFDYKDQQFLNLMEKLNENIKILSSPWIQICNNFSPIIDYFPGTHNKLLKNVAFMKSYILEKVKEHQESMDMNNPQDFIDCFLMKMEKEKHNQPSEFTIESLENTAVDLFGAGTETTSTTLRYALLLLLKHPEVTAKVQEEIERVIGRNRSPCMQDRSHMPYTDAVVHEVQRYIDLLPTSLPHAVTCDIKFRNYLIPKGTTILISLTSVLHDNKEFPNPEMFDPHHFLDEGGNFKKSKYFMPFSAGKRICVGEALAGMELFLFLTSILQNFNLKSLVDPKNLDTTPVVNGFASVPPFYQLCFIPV
CYP2C19 act: activators of human cytochrome P450 2C19. P33261. 96,000 tested, under 10 active. recombinant CYP2C19, luciferin-H EGE luminescence; stronger effect = higher value; 0 = fully inhibited enzyme, 1 = untreated enzyme. activation factor at 5 µM;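 active = activation factor of at least 2 at 5 µM in the primary screen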
CYP2C19 inhib: inhibitors of human CYP2C19. CYP2C19 Supersomes, luciferin-H EGE luminescence, 30 min. inhibition, % at 5 µM. 96,000 tested, 21% active. AID 778;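 active = CYP2C19 inhibition above a set limit at 5 µM in the primary screen, cut at about 50% in these data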
PostGolgi yeast: growth inhibition of a yeast mutant, post-Golgi transport screen; inhibition, % at 10 µM; 98,000 tested, 0.9% active; post-Golgi transport phenotypic cell assay;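 also: yeast cells grown in 1536-well plates; yeast grown about 18 h at 30C before absorbance read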
CYP2C9 inh: inhibitors of human CYP2C9; P11712; CYP2C9 Supersomes, luciferin-H conversion, luminescence; inhibition, % at 5 µM; 96,000 tested, 20% active; AID 777;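 active = blocking of liver enzyme CYP2C9 beyond about 50% at 5 µM, limit read from the data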
A number is an active result; - = inactive; . = no result shown. The list is not random: actives were taken first. Their share in the collection is about 32%. Rule as the data show it, unless noted: active = inhibition above about 30%; inactive = the rest.

SMILES	PostGolgi ctrl	CYP2C9 activ	CYP2C19 act	CYP2C19 inhib	PostGolgi yeast	CYP2C9 inh
CS(=O)(=O)N(CCc1ccccc1)CC(=O)NCc1cccnc1	-	-	-	93	-	-
COc1ccc(NC(=O)c2ccco2)cc1NC(=O)c1cc2ccccc2o1	-	-	-	-	-	-
COC(=O)c1onc(C(=O)c2ccccc2)c1C(=O)OC	-	-	-	62	-	51
CC1CC1C(=O)OCC(=O)NC(=O)NCc1ccco1 (stereo not given)	-	-	-	-	-	-
O=C(CN1CCc2ccccc2C1)Nc1ccc(Br)cc1	-	-	-	90	-	-
Cc1occc1-c1nnc(SCc2nc3ccccc3c(=O)n2CC#N)n1C	-	-	-	-	-	-
Cc1cccnc1NCC(O)COc1ccccc1 (stereo not given)	-	-	-	-	-	-
Cc1ccccc1Cn1ccc(-c2ccc3c(c2)OCO3)n1	-	-	-	58	-	50
COc1ccc(-c2nnc(SCC(=O)/C(C#N)=C(\C)N)o2)cc1	-	-	-	-	-	-
COc1ccc(-n2nc(C(=O)NCC(=O)NCc3ccc(F)cc3)c3ccccc3c2=O)c(OC)c1	-	-	-	-	-	51
O=C(NN1C(=O)c2ccc3c4c(ccc(c24)C1=O)CC3)c1ccc(Br)cc1	-	3.5	-	-	-	-
COc1cc(NC(=O)c2ccco2)c(OC)cc1NC(=O)CCC(=O)Nc1cc(C)cc(C)c1	-	-	-	-	-	66
O=C1CN(C(=O)COC(=O)c2ccccc2NCc2ccco2)c2ccccc2N1	-	-	-	56	-	-
CN1CCN(C(=O)c2ccc3c(=O)n4c(nc3c2)CCCCC4)CC1	-	-	-	-	-	-
COc1ccccc1Nc1nc(N)nc(CSc2ncccn2)n1	32	-	-	-	-	-
Cc1cc(NCCCn2ccnc2)n2nc(C)c(-c3ccccc3)c2n1	-	-	-	90	-	88
CC(Oc1ccc2oc(-c3ccccc3)c(C(=O)O)c2c1)C(=O)O (stereo not given)	-	-	-	-	-	-
COc1ccc(NC(=O)CN2CCC(C(N)=O)(N3CCCCC3)CC2)cc1	-	-	-	-	-	-
Cn1cc(Br)c(C(=O)NNC(=O)c2cccc(Br)c2)n1	-	-	-	-	-	-
COc1cccc(C(=O)Nc2ccccc2C(=O)N2CCCC2)c1	-	-	-	54	-	-
CCOC(=O)c1cc(OC(=O)c2cccs2)n(-c2ccccc2)n1	-	-	-	-	-	-
COc1cccc(N2CCN(C(=O)c3cccnc3)CC2)c1	-	-	-	71	-	-
COc1cccc(CNC(=O)CN(C)S(=O)(=O)c2cnc[nH]2)c1	-	-	-	98.7	-	78.9
COc1cc(NS(=O)(=O)c2cccc3nsnc23)c(C(=O)O)cc1OC	-	-	-	-	-	-
CCOc1ccccc1N1CSC2=C(C#N)C(c3c(OC)ccc4ccccc34)CC(=O)N2C1 (stereo not given)	-	-	-	75	-	100
SMILES	PostGolgi ctrl	CYP2C9 activ	CYP2C19 act	CYP2C19 inhib	PostGolgi yeast	CYP2C9 inh
CCc1nccn1S(=O)(=O)c1ccc(OC)c(OC)c1	-	-	-	76	-	-
CCOc1ccc(NC(=S)Nc2cc(-c3ccccc3)[nH]n2)cc1	-	-	-	-	-	-
Cc1cccc(OCCCC(=O)Nc2ccc(Br)cc2)c1	-	-	-	58.7	-	-
CN(C)S(=O)(=O)c1cccc(C(=O)Nc2cc(Cl)ccc2O)c1	-	-	-	-	-	67
N/C(Cc1ccc([N+](=O)[O-])cc1)=N\OC(=O)c1ccc2ccccc2c1	72	-	-	-	-	-
CCC(=O)Nc1ccc(S(=O)(=O)N2CCOCC2)cc1	-	-	-	-	-	-
COc1ccc(-c2oc3ncnc(NCCN4CCOCC4)c3c2-c2ccc(OC)cc2)cc1	-	-	-	-	-	-
O=c1sc2ccccc2n1CCCOc1ccccc1	-	-	-	-	-	62
O=C(CNS(=O)(=O)c1ccc(F)cc1)N1CCN(c2ccc(F)cc2)CC1	-	-	-	-	-	-
O=C(CSc1nc2ccccc2c(=O)n1NC(=O)Cc1ccccc1)NCc1ccccc1	-	-	-	-	-	93
COc1ccc(NC(=O)CCCN2C(=O)CCC2=O)cc1Cl	-	-	-	-	-	-
Cc1cc(C)n(C(=O)CCNC(=O)c2ccccc2Br)n1	-	2.1	-	-	-	-
Cn1cnnc1SCC(=O)Nc1ccc2nc(SCc3ccccc3)sc2c1	-	-	-	-	-	-
CC1CCCCC1NC(=O)C(Cc1ccccc1)NS(=O)(=O)c1cccs1 (stereo not given)	-	-	-	84	-	73
CCN(c1nc(C)cc(OC)n1)S(=O)(=O)c1ccccc1	-	-	-	76	-	-
COCCN1CCn2c(nc3cc(NC(=O)c4cccs4)ccc32)C1	-	-	-	-	-	-
CCc1ccc(-c2cc(C(=O)Nc3ccc(S(=O)(=O)NC(C)=O)cc3)c3ccccc3n2)cc1	-	-	-	-	-	-
Cn1c(SCc2cc(=O)[nH]c3ccccc23)nnc1-c1ccc(Br)cc1	-	-	-	51	-	-
CCN1CCN(C(=S)NCCc2ccccc2)CC1	-	-	-	-	-	-
CCOC(=O)C1CCN(C(C(=O)Nc2ccc3c(c2)OCCO3)c2ccccc2)CC1 (stereo not given)	-	-	-	-	-	88.9
COc1ccc(N2C(=O)C3CCCN3C2c2ccc(C)o2)cc1Cl (stereo not given)	-	-	-	-	-	-
CCN(CC)C(=O)c1sc(NC(=O)Cc2cccs2)c(C#N)c1C	-	-	-	-	-	-
O=c1[nH]n(Cc2ccccc2)c(=O)c2ccccc12	-	-	-	72.1	-	-
CC(C)C(=O)N1CCN(c2c(Cl)cccc2[N+](=O)[O-])CC1	-	-	-	-	-	-
COc1ccc(C)cc1NC(=O)c1nnn(Cc2cc(C)ccc2C)c1N	-	2.4	-	-	-	-
COc1ccccc1OCC(=O)Nc1cccc(C(=O)N2CCOCC2)c1	-	-	-	-	-	-
CC(C)N1C(=O)c2ccccc2C1C(=O)NC1CCCCCC1 (stereo not given)	-	-	-	-	-	-
c1cc(C(c2nnnn2C2CCCC2)N2CCOCC2)ccn1 (stereo not given)	-	-	-	83	-	-

Screens: PubChem, several laboratories
